The list is not random: actives were taken first. Their share in the collection is about 2.2%.
Abeta yeast res = A-beta toxicity reversal in yeast; yeast expressing A-beta42, growth rescue, OD600, 48 h; response scale: 0% DMSO, 100% iron-clioquinol control; Potency, µM (highest dose often 46.1 µM), hits mostly activators; 410,000 tested, 0.063% active; AID 1347071; note: nearly all actives have a fitted effect of over 55% in size
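Growth rescue measured by 600 nm absorbance after 48 h yeast culture at 30 C with compound. Values normalized between DMSO and an equimolar ferric chloride plus clioquinol control.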
FUS yeast rescue = rescues growth of FUS-expressing yeast | S. cerevisiae FUS-expressing, growth rescue, OD600, 24 h | Potency, µM (highest dose often 76.6 µM), most hits filed as activators | 390,000 tested, 0.24% active;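 note: plate controls were DMSO vehicle for no effect and reference control for full effect; nearly all actives have a fitted effect of over 55% in size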
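Steps: raffinose overnight preculture; dilution to OD 0.005 in 2% galactose minimal medium; compound addition (concentration series); 24hr at 30C, 99% humidity; absorbance read at 600 nm.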
TDP43 rescue = TDP-43 toxicity inhibition in yeast; TDP-43 expressing yeast growth rescue, BacTiter-Glo, 24 h; Potency, µM (doses to about 46.1 µM), inactives show top-dose growth rescue (activation), actives largely listed as activators; 410,000 tested, 1.8% active; AID 652104; note: % of control where 0% means no effect; nearly all actives have a fitted effect of over 50% in size
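Cell-based yeast growth screen: TDP-43 expression induced in galactose, inoculum OD600=0.02 after raffinose pregrowth to mid-log. Read-out BacTiter-Glo luminescence at 24 hr, 30 deg C; inhibition of toxicity seen as signal increase.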
aSyn yeast inh = rescues yeast growth from alpha-synuclein toxicity; Yeast expressing alpha-synuclein, growth rescue, BacTiter-Glo, 24 h; Potency, µM (titrated, usually from 46.1 µM), without a hit: top-dose growth rescue (activation), actives largely listed as activators; 370,000 tested, 0.14% active; AID 652106; note: % of control where 0% means no effect; nearly all actives have a fitted effect of over 65% in size
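Rescue of yeast growth: cells expressing toxic alpha-synuclein, induced in galactose at OD600 0.02, incubated with compound 24 h at 30 C. ATP luminescence quantified growth; inhibitors of toxicity appear as activators.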
Mito fusion yeast = inhibitors of mitochondrial division or activators of mitochondrial fusion; S. cerevisiae fusion-defective mutant growth rescue, CellTiterGlo 48 h; Potency, µM (highest dose often 46.1 µM), without a hit: at the highest dose growth rescue (activation), actives largely listed as activators; 320,000 tested, 0.23% active; AID 485298; note: % of control where 0% means no effect; nearly all actives have a fitted effect of over 45% in size
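Compounds are tested for their ability to restore growth of mitochondrial fusion-defective yeast strains at non-permissive 37C in YPEG medium over 48 hours. Viability is quantified by luciferase luminescence.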
An asterisk follows results filed as active; i = inactive; u = inconclusive; x = not tested or not shown; [ ] = another dose, or the depositor's remark. Calls come from the whole dose curve; as a rule, active = well fitted curve in the direction sought with a large enough effect; inconclusive = small, poorly fitted or top-dose-only effect, or another doubt; inactive = no such curve, though single readings can be large; an effect the other way counts as inactive or inconclusive. Potency is the fitted concentration of half-maximal effect.

SMILES | Abeta yeast res | FUS yeast rescue | TDP43 rescue | aSyn yeast inh | Mito fusion yeast
Cc1cnc(C(=O)Nc2ccc(C)c(S(=O)(=O)N3CCCCCC3)c2)cn1 | i | i | 15.8µM* | 7.1% | 7.1%
Nc1c(C(=O)N/N=C/c2ccc([N+](=O)[O-])cc2)cnn1-c1ccccc1 | i | i | -25.5% | -2.7% | -3.2%
COc1cccc(/C=N/NC(=O)C(=O)Nc2ccccc2OC(F)(F)C(F)F)c1O | i | i | -1.7% | 22.4µM* | 6.5%
Cc1[nH]c2ccccc2c1/C=N/Nc1ccc([N+](=O)[O-])cc1 | i | i | 2.82µM* | 9.6% | -1.3%
Cc1ccc(NC(=O)Cn2c(=O)n(Cc3nc(-c4ccccc4)no3)c(=O)c3cc4c(cc32)OCO4)cc1C | i | i | -9.1% | x | x
COc1ccc(/C=N/Nc2cc(C)nc(-n3nc(C)cc3C)n2)cc1 | i | i | 20µM* | u | -1.9%
COc1cc(/C=N/Nc2nc(Nc3ccccc3)nc(-n3nc(C)cc3C)n2)cc(OC)c1OC | u | u | -4.7%[0.397 µM] | -0.1% | 1.6%
Cc1ccc(C(=O)NNC(=O)C2CC2)cc1Br | i | i | 7.6% | -0.8% | -0.1%
COCCNc1nc2cc(-c3ccccc3C)sc2c(=O)n1C | i | u | 0.0% | 0.2% | x
Cc1cccc(C2=NN(c3ccc(Br)cc3)[C@@H](C(=O)N3CCOC3=O)[C@@H]2C)c1 | i | i | 11.4% | u | x
O=C1c2ccccc2C(c2nnnn2Cc2ccccc2)N1CCOc1ccccc1 (stereo not drawn) | i | i | 11.2µM* | 25.1µM* | x
COc1ccc(-c2cc(C(F)(F)F)nc(-n3cc(Cl)cn3)n2)cc1 | i | u | 11.2µM* | -3.8% | -2.9%
COc1cccc(N2CCN(C(=O)c3ccc(-c4ccccc4)cc3)CC2)c1 | i | u | 12.6µM* | 11.1% | 1.7%
Cc1ccc(Cl)cc1Nc1nc(-c2cccnc2)cs1 | i | i | 12.6µM* | 2.8% | 7.1%
Cc1ccc(NC(=O)CC2Nc3cc(C)c(C)cc3NC2=O)c(C)c1 (stereo not drawn) | i | i | 21.6% | x | x
COc1ccc(CCn2c3c(c(=O)[nH]c2=S)CN(Cc2ccccc2)CN3)cc1OC | x | x | x | 0.3% | x
CC(C(=O)Nc1cccc(C#N)c1)n1nc(-c2ccccc2)c2c(c1=O)CCCC2 (stereo not drawn) | i | u | 27.8% | x | x
O=C1C=Cc2cccc3ccc(O)c1c23 | i | i | -47.9% | 35.5µM* | x
CCOC(=O)c1sc(N2C(=O)c3oc4cc(C)c(C)cc4c(=O)c3C2c2ccc(C)cc2)nc1C (stereo not drawn) | i | i | -8.9% | x | x
Cc1cc(C)nc(N(C#N)Cc2ccc(Cl)cc2)n1 | i | i | 26.1%[9.22 µM] | 13.8% | 15.7%
CO[C@H]1C[C@@H]2CC[C@@H](C)[C@@](O)(O2)C(=O)C(=O)N2CCCC[C@H]2C(=O)O[C@H]([C@H](C)C[C@@H]2CC[C@@H](O)[C@H](OC)C2)CC(=O)[C@H](C)/C=C(\C)[C@@H](O)[C@@H](OC)C(=O)[C@H](C)C[C@H](C)/C=C/C=C/C=C/1C | x | x | x | -73.5% | x
COc1ccc(/C=C2\COc3ccccc3C2=O)cc1OC | i | i | 2.82µM* | 23.4% | -10.7%
CC(C)(C)C(=O)Nc1nnc(SCc2cccc(F)c2)s1 | u | i | u | -0.8% | 5.3%
O=C(CCSc1ccc(Cl)cc1)c1ccco1 | i | i | u | -10.3% | 5.3%
Cc1ccccc1NC(=O)c1nc(S(=O)(=O)Cc2ccccc2F)ncc1Cl | x | x | x | -23.8% | x
SMILES | Abeta yeast res | FUS yeast rescue | TDP43 rescue | aSyn yeast inh | Mito fusion yeast
COc1ccc(CN(Cc2ccccc2)C(=O)c2ccno2)cc1COc1ccc(NC(C)=O)cc1 | x | x | x | 0.4% | x
CC1CCC(NC(=O)CCc2cn(Cc3ccc(F)cc3)c3ccccc23)CC1 (stereo not drawn) | i | i | 13.1% | x | x
O=C(Nc1ccc(F)c(F)c1)c1cc(S(=O)(=O)NC2CCCC2)ccc1F | i | i | 1.7% | x | x
CCC(Oc1ccccc1)C(=O)Nc1cc(-c2ccccc2OC)nn1-c1ccccc1 (stereo not drawn) | i | i | 15.6% | x | x
COc1ccc2c(c1)C1=NN(/C(C)=C/C(C)=O)C(c3ccc(F)cc3)C1CC2 (stereo not drawn) | i | x | 22.4µM* | 6.7% | 9.0%
O=S(=O)(Nc1cccc2c1CCCC2)c1cccc(C(F)(F)F)c1 | u | i | 25.1µM* | u | -9.6%
O=C(CN1CCN(S(=O)(=O)c2cc(Cl)ccc2Cl)CC1)Nc1cccc(F)c1 | i | i | 35.5µM* | 8.7% | x
Cc1ccc(C)c(NC(=O)CSc2cccc3cccnc23)c1 | i | i | 5.62µM* | 21.2% | -2.8%
Cc1sc2ncnc(N(C)C3CCCCC3)c2c1C | i | i | 15.8µM* | 5.0% | -0.8%
Cc1nc(C(=O)Nc2cccc(Cl)c2)nn1-c1cc(OC(C)C)c(Cl)cc1Cl | i | 31.6µM* | 5.2% | -11.1% | 18.1%
CC(=O)CC[C@@H]1CC[C@]2(CCCN(S(C)(=O)=O)C2)O1 | x | i | x | x | x
COc1cccc(C(O)c2nc(-c3cccc(C(F)(F)F)c3)cs2)c1 (stereo not drawn) | i | i | 22.4µM* | 3.0% | x
COc1ccc(S(=O)(=O)Oc2ccc3ccccc3c2)cc1 | i | x | u | -0.9% | 18.9%
COc1ccc(Cl)cc1NC(=O)C1CCCN(c2ncnc3c2nc2n3CCCCC2)C1 (stereo not drawn) | i | i | 14.1µM* | 4.6% | -1.3%
COC(=O)[C@@]1(Cc2ccc(F)cc2)[C@H]2c3cc(C(=O)N4CCCC4)n(Cc4ccccc4)c3C[C@H]2CN1C(=O)c1ccccc1 | i | u | 0.0% | 18.7% | x
CC(=O)Oc1ccc(-c2csc(Nc3ccc(Cl)cn3)n2)cc1 | i | i | 12.6µM* | -13.0% | -16.7%
O=C(COc1ccc2c3c(c(=O)oc2c1)CCC3)N1CCN(c2ccc(F)cc2)CC1 | i | i | 31.6µM* | 8.1% | u
Cc1c(C(=S)Nc2ccccc2)cnn1-c1ccccc1 | i | x | 15.8µM* | 6.5% | -12.6%
CC(C)(C)OC(=O)NCCCCCc1nnc(SCc2ccccc2)o1 | i | i | 35.5µM* | -0.3% | 1.5%
Clc1cccc(N2CCN(c3ncnc4c3nc3n4CCCCC3)CC2)c1 | i | u | 17.8µM* | x | x
CCCCCCC(=O)N(O)C1CC(=O)N(c2ccc(Br)cc2)C1=O (stereo not drawn) | i | i | -29.9% | -59.9% | 0.2%
CCOc1ccccc1NC(=O)c1ccccc1-c1ccccc1 | i | i | -26.4%[1.82 µM] | -0.1% | -1.7%
C=Cc1ccc(Cn2c(C)c(C(=O)NCc3ccc4c(c3)OCO4)sc2=O)cc1 | u | i | 22.4µM* | 8.2% | x
COC(=O)C1CN(Cc2ccc(F)cc2)CCS(=O)(=O)N1Cc1cn(Cc2ccc(C)cc2)nn1 (stereo not drawn) | x | i | x | x | x
CC(=O)c1nn(-c2ccc(Cl)cc2)cc1C(=O)c1ccccc1 | i | i | -2.3% | 1.9% | x
CCC(C)Cn1c(C(C)C)nc2ccccc21 (stereo not drawn) | i | i | -15.4% | 3.7% | -2.6%
CN(C)c1ccc(/C=C2\C=Cc3ccccc32)cc1Cl | x | x | x | -10.4% | x
CCCCNS(=O)(=O)c1ccc2nc(-c3cccnc3)cc(C(=O)NCCC)c2c1 | i | i | 13.7% | x | x
